Results filed as inconclusive are left out. Where a call stands in place of a potency, no number is given. The source made the active and inactive calls. Unless noted, calls follow the shape of the dose curve; as a rule, active = well fitted curve in the direction sought with a large enough effect; inconclusive = small, poorly fitted or top-dose-only effect, or another doubt; inactive = no such curve, though single readings can be large; an effect the other way counts as inactive or inconclusive.
Tests used:
[1] = Validation of Assay for Modulators of Lamin A Splicing (AID 1459; active = well fitted curve in the direction sought with a large enough effect in the signal ratio; the % refers to the signal ratio;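 also: cells exposed to compound for two days before reading; ratio rise marks activators and ratio drop marks inhibitors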)
Procedure, shortened: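 S3 HeLa cells stably expressing a lamin A-EGFP splicing minigene and DsRed2 were seeded at 600 cells/well in Opti-MEM with 2% FBS, pin-dosed, and incubated 48 hrs at 37 °C, 5% CO2. Laser-scanning cytometry (488 nm) gave GFP/RFP total intensity ratio.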

[2] = target: DNA repair nuclease/redox regulator APEX1 (Homo sapiens) (UniProt P27695); experiment: qHTS Validation Assay for Inhibitors of the Human Apurinic/apyrimidinic Endonuclease 1 (APE1) (AID 1705;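 also: TAMRA fluorescence gain over two minutes as APE1 cuts a quenched THF abasic duplex; series mostly up to about 57 µM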)
DNA repair nuclease/redox regulator APEX1 (Homo sapiens), sequence (P27695 whole entry, looked up): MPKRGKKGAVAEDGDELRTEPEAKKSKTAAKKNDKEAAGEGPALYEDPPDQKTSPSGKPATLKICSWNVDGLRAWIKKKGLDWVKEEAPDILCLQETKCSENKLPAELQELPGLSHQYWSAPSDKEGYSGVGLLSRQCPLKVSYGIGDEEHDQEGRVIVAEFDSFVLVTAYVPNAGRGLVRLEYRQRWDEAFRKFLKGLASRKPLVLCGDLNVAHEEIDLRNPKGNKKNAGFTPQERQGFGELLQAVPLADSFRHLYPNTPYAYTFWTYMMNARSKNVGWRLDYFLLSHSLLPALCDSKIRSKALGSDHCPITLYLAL
Procedure, shortened: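 Human APE1 was preincubated with compound for 15 min at room temperature, then 50 nM (final) THF-abasic double-stranded DNA substrate bearing 5'-TAMRA and 3'-BHQ-2 was added. Incision-driven fluorescence rise (ex 525/em 598 nm) was read kinetically.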

[3] = Counterscreen for APE1 Inhibitors: Fluorescent Dye Displacement Validation Assay (AID 1707)
Procedure, shortened: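 Thiazole Orange (250 nM) bound to 50 nM TAMRA-labelled dsDNA with tetrahydrofuran abasic site; displacement by DNA-binding compounds lowers fluorescence. Buffer 50 mM Tris-HCl pH 7.5, 50 mM NaCl, 2 mM MgCl2, 0.01% Tween-20; endpoint read at 480/540 nm.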

[4] = qHTS for differential inhibitors of proliferation of Plasmodium falciparum line 7G8 (AID 1815);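 also: parasite growth measured after three days of incubation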; also: potency is read from the fitted curve at half-maximal effect
[5] = qHTS for differential inhibitors of proliferation of Plasmodium falciparum line GB4 (AID 1816); conditions: Potency: Plasmodium falciparum GB4 proliferation inhibition;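 also: parasite growth measured after 72 h incubation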; also: potency is read from the fitted curve at half-maximal effect
[6] = qHTS for differential inhibitors of proliferation of Plasmodium falciparum line 3D7 (AID 1876); also: potency is read from the fitted curve at half-maximal effect
[7] = target: Alpha-galactosidase A (Homo sapiens) (UniProt P06280); experiment: Counterscreen for Glucocerebrosidase Inhibitors: qHTS Assay for Human alpha-Galactosidase at pH 4.5 (AID 992)
Alpha-galactosidase A (Homo sapiens), sequence (P06280 whole entry, looked up): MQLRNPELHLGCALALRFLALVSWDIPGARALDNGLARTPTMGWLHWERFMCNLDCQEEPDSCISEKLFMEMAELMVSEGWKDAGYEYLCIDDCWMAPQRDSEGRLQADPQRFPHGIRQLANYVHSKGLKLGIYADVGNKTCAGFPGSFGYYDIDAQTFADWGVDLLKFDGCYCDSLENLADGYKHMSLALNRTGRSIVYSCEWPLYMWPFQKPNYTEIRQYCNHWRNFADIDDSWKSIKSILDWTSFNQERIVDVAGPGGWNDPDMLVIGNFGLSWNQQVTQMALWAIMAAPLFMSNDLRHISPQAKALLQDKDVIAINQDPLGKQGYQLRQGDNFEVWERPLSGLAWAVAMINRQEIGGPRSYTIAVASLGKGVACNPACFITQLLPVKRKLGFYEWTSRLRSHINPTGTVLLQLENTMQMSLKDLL
Procedure, shortened: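 Human enzyme (2 nM) with 80 uM 4-methylumbelliferyl alpha-D-galactopyranoside in 50 mM citric acid, 0.005% Tween-20, pH 4.5, 20 min at room temperature. Compounds 0.7 nM–77 uM; fluorescence Ex 365/Em 440 after pH 10 stop; AC50 from Hill fits.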

[8] = target: alpha-glucosidase (Oryza sativa, rice) (UniProt Q653V4); experiment: Counterscreen for Glucocerebrosidase Inhibitors: qHTS Assay for Rice alpha-Glucosidase at pH 5.0 (AID 997)
Procedure, shortened: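 Rice alpha-glucosidase (4 nM final) with 400 uM 4-methylumbelliferyl-alpha-D-glucopyranoside in citrate buffer pH 5.0, 20 min at room temperature, stopped at pH 10; fluorescence 365/440 nm, compounds 0.7 nM–77 uM, AC50 from Hill fits.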

[9] = target: Endonuclease 4 (Escherichia coli (strain K12)) (UniProt P0A6C1); experiment: Counterscreen for APE1 Inhibitors: qHTS Validation Assay for Inhibitors of Endonuclease IV (AID 1708)
Procedure, shortened: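 2 nM enzyme was preincubated with compounds for 15 min at room temperature in 50 mM Tris-HCl pH 7.5, 50 mM NaCl, 2 mM MgCl2, 1 mM DTT, 0.01% Tween-20. 50 nM THF-abasic TAMRA/BHQ-2 duplex substrate started the reaction.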

## C#CC(N)CCC(=O)O (configuration not stated)
[1]
  outcome: inactive
[2]
  Potency: inactive
[3]
  Potency: inactive
[4]
  Potency: inactive
[5]
  Potency: inactive
[6]
  Potency: inactive

## N[C@@H](Cc1ccc(O)c(I)c1)C(=O)O
[7]
  outcome: inactive
[8]
  outcome: inactive
[1]
  outcome: inactive
[2]
  Potency: inactive
[3]
  Potency: inactive
[9]
  Potency: inactive
[4]
  Potency: inactive
[5]
  Potency: inactive
[6]
  Potency: inactive

## CCCOC(=O)c1c(-c2ccccc2)nc(CC)c(C(=O)SCC)c1CCC
[7]
  outcome: inactive
[8]
  outcome: inactive
[1]
  outcome: inactive
[2]
  Potency: inactive
[3]
  Potency: inactive
[9]
  Potency: inactive
[4]
  Potency: 12.6 µM (active)
[5]
  Potency: 11.2 µM (active)

## CSC(=N)N
[7]
  outcome: inactive
[8]
  outcome: inactive
[1]
  outcome: inactive
[2]
  Potency: inactive
[3]
  Potency: inactive
[9]
  Potency: inactive
[4]
  Potency: inactive
[5]
  Potency: inactive
[6]
  Potency: inactive

## COc1cccc(OC)c1OCCNCC1CSc2ccccc2O1 (configuration not stated)
[1]
  outcome: inactive
[2]
  Potency: inactive
[3]
  Potency: inactive
[4]
  Potency: 7.94 µM (active)
[5]
  Potency: 4.47 µM (active)

## CC(C)C[C@H](NC(=O)[C@H](O)[C@H](N)Cc1ccccc1)C(=O)O
[1]
  outcome: inactive
[2]
  Potency: inactive
[3]
  Potency: inactive
[9]
  Potency: inactive
[4]
  Potency: inactive
[5]
  Potency: inactive
[6]
  Potency: inactive

## Cc1nc2c(OCc3ccccc3)cccn2c1CC#N
[7]
  outcome: inactive
[8]
  outcome: inactive
[1]
  outcome: inactive
[2]
  Potency: inactive
[3]
  Potency: inactive
[9]
  Potency: inactive
[4]
  Potency: inactive
[5]
  Potency: inactive
[6]
  Potency: inactive

## [Li+]
[7]
  outcome: inactive
[1]
  outcome: inactive
[2]
  Potency: inactive
[3]
  Potency: inactive
[9]
  Potency: inactive
[4]
  Potency: inactive
[5]
  Potency: inactive
[6]
  Potency: inactive

## CC1C(=O)N(C)C(=O)c2nc[nH]c21 (configuration not stated)
[1]
  outcome: inactive
[2]
  Potency: inactive
[3]
  Potency: inactive
[9]
  Potency: inactive
[4]
  Potency: inactive
[5]
  Potency: inactive
[6]
  Potency: inactive

## CC(N)(C(=O)O)c1ccc(C(=O)O)cc1 (configuration not stated)
[1]
  outcome: inactive
[2]
  Potency: inactive
[3]
  Potency: inactive
[4]
  Potency: inactive
[5]
  Potency: inactive
[6]
  Potency: inactive

## COc1ccc(-c2ccc(N)[n+](CCCC(=O)O)n2)cc1
[7]
  outcome: inactive
[8]
  outcome: inactive
[1]
  outcome: inactive
[2]
  Potency: inactive
[3]
  Potency: inactive
[9]
  Potency: inactive
[4]
  Potency: inactive
[5]
  Potency: inactive
[6]
  Potency: inactive

## O=c1[nH]c2cc(Cl)ccc2c(O)c1-c1ccc(Oc2ccccc2)cc1
[7]
  outcome: inactive
[8]
  outcome: inactive
[1]
  outcome: inactive
[2]
  Potency: inactive
[3]
  Potency: inactive
[9]
  Potency: inactive
[4]
  Potency: inactive
[6]
  Potency: inactive

## CCCN(CCc1ccccc1)C1CCc2c(O)cccc2C1 (configuration not stated)
[1]
  outcome: inactive
[2]
  Potency: inactive
[3]
  Potency: inactive
[4]
  Potency: 1.12 µM (active)
[5]
  Potency: 0.891 µM (active)
[6]
  Potency: 3.16 µM (active)

Reference: PubChem BioAssay (NCATS)
